# Screening results (PubChem BioAssay)
# Only some compounds are listed: those with a hit (about 8.2% of all), similar ones and a draw of the others.
# KB-V1 cytotox: qHTS assay for MDR1-selective chemotherapeutics: Primary screen using the drug-selected MDR subline cells KB-V1. KB-V1 MDR cells viability, CellTiter-Glo, 72 h. AID 1347076, 2019. Potency, µM (series often up to 46.1 µM), actives largely listed as cytotoxic. 400,000 compounds, 3.4% hits; further: on the % scale 0 is the no-effect control and ±100 the full control effect; nearly all actives have a fitted effect of over 60% in size
#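 In this primary screen, KB-V1 cells overexpressing P-gp are incubated with library compounds (lowest to highest concentration) for 72 h at 37 degrees C before a luminescent ATP viability read.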
# SW480 rerep: A quantitative high throughput screen for small molecules that induce DNA re-replication in SW480 colon adenocarcinoma cells; Potency, µM (titrated, usually from 46.1 µM), without a hit: at the top dose re-replication activation, most hits filed as activators; 340,000 compounds, 1.8% hits; SW480 DNA re-replication, Hoechst DNA content imaging, 48 h; further: % of control where 0% means no effect; nearly all actives have a fitted effect of over 55% in size
#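 Hoechst fluorescence of nuclei (405 nm excitation, 500-530 nm emission) measured by plate-scanning imager after 48 hr compound exposure at 37 C; re-replication scored as increased number of nuclei with elevated intensity.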
# ELG1 DNA repair: qHTS screen for small molecules that inhibit ELG1-dependent DNA repair in human embryonic kidney (HEK293T) cells expressing luciferase-tagged ELG1; HEK293T ELG1-luciferase reporter, luminescence, 16 h; DNA damage induced by 5-fluorouridine; Potency, µM (top dose mostly 46.1 µM), for the others: at the top dose activity change, negative = inhibition, hits mostly inhibitors; 330,000 compounds, 2.3% hits; AID 504467, 2011; further: on the % scale 0 is the no-effect control and ±100 the full control effect; nearly all actives have a fitted effect of over 55% in size
#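 DMSO vehicle served as the neutral condition. Each well held 2,000 cells given 5-fluorouridine plus compound; after 16 hr at 37 °C/5% CO2, ONE-Glo was added and luciferase measured 30 min later.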
# KB-3-1 tox: qHTS assay for MDR1-selective chemotherapeutics: Primary screen using the parental adenocarcinoma cell KB-3-1; KB-3-1 viability, CellTiter-Glo ATP luminescence, 72 h; Potency, µM (top dose mostly 46.1 µM), usual class: cytotoxic; 400,000 compounds, 1.4% hits; AID 1347075, 2019; further: on the % scale 0 is the no-effect control and ±100 the full control effect; nearly all actives have a fitted effect of over 60% in size
#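 Multi-concentration cytotoxicity screen in KB-3-1 cells grown in DMEM lacking phenol red with 10% FBS. After 72 h at 37 °C with compound, ATP-dependent luminescence was recorded.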
# MCF10A rereplic: A quantitative high throughput screen for small molecules that induce DNA re-replication in MCF 10a normal breast cells. 350,000 compounds, 2.9% hits. MCF 10A DNA re-replication, Hoechst nuclear intensity, 48 h. Potency, µM (titrated, usually from 46.1 µM), without a hit: at the top dose activity, positive = re-replication, most hits filed as activators; further: % of control where 0% means no effect; nearly all actives have a fitted effect of over 50% in size
# * marks the source's active call; other numbers are inactive results; i = inactive; ? = inconclusive; · = not tested or not shown; [ ] = another dose, or the depositor's remark. The call rests on the fitted dose curve; in most records, active means well fitted curve in the direction sought with a large enough effect; inconclusive means small, poorly fitted or top-dose-only effect, or another doubt; inactive means no such curve, though single readings can be large; an effect the other way counts as inactive or inconclusive. Potency means the concentration at half of the fitted maximal effect.
SMILES,KB-V1 cytotox,SW480 rerep,ELG1 DNA repair,KB-3-1 tox,MCF10A rereplic
O=S(=O)(N1CCN(c2nc(-c3cccs3)nc3ccccc23)CC1)C(F)(F)F,i,·,·,i,·
CN(Cc1ccccc1)S(=O)(=O)c1ccc(NC(=O)c2ccccc2C(=O)O)cc1,i,-2%,·,i,-1%
COc1ccccc1CCNC(=O)Cc1c(C)c2c(O)cc(C)cc2oc1=O,i,·,·,i,·
COc1ccc(-c2cc(C(=O)N3CCN(C(c4ccccc4)c4ccccc4)CC3)no2)cc1,21µM*,1%,-3%,?,?
CC1(C)Oc2ccc3ccc(=O)oc3c2/C(=C/Nc2ccccc2)C1=O,?,?,?,i,?
O=C1CC(C(=O)N(CC2CCCO2)C(C(=O)NC2CCCCC2)c2ccncc2)CS1 (centres undefined),i,5%,14%,i,8%
CCOC(=O)c1c(C)c(C(=O)N(C)C2CCCCC2)c(C)n1C,15µM*,-4%,23%,i,-1%
CC(C)c1ccc(OCC(=O)N(Cc2cccs2)C2CCS(=O)(=O)C2)cc1 (centres undefined),i,·,·,i,·
c1cncc(N=c2scc(-c3cccc4ccccc34)n2CCCn2ccnc2)c1,12µM*,2%,?,i,26%
CCCCCCCCN1C(=O)[C@H](CC(=O)NCCCC)C[C@@]2(C(=O)OC)CCCCC=C12,?,·,·,i,·
CC(C)C(=O)c1cn(CC(=O)N2CCCc3ccccc32)c2ccccc12,5.2µM*,4%,-24%,i,19%
CS(=O)(=O)Nc1ccc(C(=O)N2CC(=O)Nc3ccccc32)cc1,i,-8%,0%,i,-8%
CCOC(=O)c1cc(-c2ccc(C)cc2)n(CC(=O)Nc2ccc(OC)cc2OC)c1C,?,·,·,i,·
COc1ccccc1CCNCc1ccc(OC)c(OCc2ccccc2)c1,4.6µM*,?,-1%,?,2%
O=C(N/N=C/c1cccnc1)c1cc(-c2ccc(Br)cc2)nc2ccccc12,i,21µM*,13µM*,?,?
CN(C)Cc1c(O)ccc2cc(-c3nc4ccccc4n3C)c(=O)oc12,i,3.7µM*,?,i,5.8µM*
c1cc2c(cc1C1=NNC(=NC3CC3)SC1)OCCO2,8.2µM*,4.1µM*,?,?,?
O=C(NCc1nnnn1-c1ccc(F)cc1)c1ccc([N+](=O)[O-])o1,?,?,?,18µM*,?
Cc1ccc(S(=O)(=O)NCCC(=O)Nc2cccc(Cl)c2)cc1,16µM*,0.29µM*,-14%,i,0%
COc1cccc(Oc2nc3ncn(Cc4ccccc4)c3c(=O)n2C)c1,i,0%,1%,i,-8%
Cc1ccc(C(=O)O)cc1-c1ccc(/C=C2/NC(=O)N(c3ccccc3)C2=O)o1,i,?,4%,i,13µM*
COc1ccc(C(C)=O)cc1CSc1nnc(Nc2ccccc2)s1,8.2µM*,1%,15µM*,?,5%
COc1ccc(C(C)=O)cc1CSc1nnc(-c2ccc(Cl)cc2)n1-c1ccccc1,15µM*,10%[9.22 µM],?,?,?
CCOC(=O)c1c(C)[nH]c(-c2csc(C)n2)c1C,?,-2%,?,i,2%
